In this test the test system is MDA-MB-231. Description: relative cell viability, compound alone, vs DMSO (fraction of DMSO control); higher = less growth inhibition. The conditions noted are these: 72 h.
For the compound `CC1(C)CC[C@]2(C(=O)O[C@@H]3O[C@H](CO)[C@@H](O)[C@H](O)[C@H]3O)CC[C@]3(C)C(=CC[C@@H]4[C@@]5(C)CC[C@H](O[C@@H]6O[C@H](C(=O)O)[C@@H](O)[C@H](O)[C@H]6O[C@@H]6O[C@H](CO)[C@@H](O)[C@H](O)[C@H]6O)C(C)(C)[C@@H]5CC[C@]43C)[C@@H]2C1` [Ginsenoside Ro], the relative cell viability amounted to 0.9. The figure for `Cc1c(C(=O)Nc2ccc(CO)cc2)nnn1Cc1ccc(Cl)c(Cl)c1` is 0.95; for `CCCCCCS(=O)(=O)NC(=O)c1ccc(CSCc2ccc(-c3ccccc3)cc2)cc1` it is 0.91.

Source of the values: the supplement of paper PMC9492666.
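Note: viability read out with the CCK-8 kit in 96-well plates, screening a set of 303 compounds acting on lipid metabolism targets.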
